Results published in the supplement of paper PMC13380429.

Test system: Vero E6 infected with SARS-CoV-2
Assay: inhibition of SARS-CoV-2 cytopathic effect; higher = more antiviral protection, active = above 15
Settings: 48 h

Measured: inhibition of SARS-CoV-2 cytopathic effect

Cc1nc2n(c(=O)c1CCN1CCC(c3noc4cc(F)ccc34)CC1)CCCC2O (stereo not given) [paliperidone]
inactive: 1 nM -1.5% | 8.33 nM -3.74% | 100 nM -2.02% | 833.33 nM -3.59% | 10000 nM -4.1%

OCc1c[nH]c2ccccc12 [indole-3-carbinol]
inactive: 1 nM -1.46% | 8.33 nM 0.47% | 100 nM -3.76% | 833.33 nM -0.69% | 10000 nM -14.3%

COC(=O)C1=C(C)NC(C)=C(C(=O)OCC(C)C)C1c1ccccc1[N+](=O)[O-] (stereo not given) [nisoldipine]
inactive: 1 nM -1.53% | 8.33 nM 0.72% | 100 nM -2.24% | 833.33 nM -0.83% | 10000 nM 1.64%

OCCN1CCN(CCCN2c3ccccc3Sc3ccc(C(F)(F)F)cc32)CC1 [fluphenazine]
active: 10000 nM 20.5%
inactive: 1 nM -8.05% | 8.33 nM -7.65% | 100 nM -6.69% | 833.33 nM -9.7%

Nc1cc(-c2ccncc2)c[nH]c1=O [amrinone]
inactive: 1 nM 3.03% | 8.33 nM 3.76% | 100 nM -3.46% | 833.33 nM -6.26% | 10000 nM 1.36%

CC(=O)O[C@H]1C[C@@]2(C)[C@@H](C[C@@H](O)[C@H]3[C@@]4(C)CC[C@@H](O)[C@@H](C)[C@@H]4CC[C@@]32C)/C1=C(\CCC=C(C)C)C(=O)O [fusidic-acid]
inactive: 1 nM -0.53% | 8.33 nM 0.07% | 100 nM -1.13% | 833.33 nM -8.51% | 10000 nM -1.02%

CC(CCc1ccc(O)cc1)NCCc1ccc(O)c(O)c1 (stereo not given) [dobutamine]
inactive: 1 nM -0.38% | 8.33 nM -2.55% | 100 nM -1.12% | 833.33 nM -2.15% | 10000 nM -0.94%

CSc1nc2ccc3nc(NC(=O)C(c4ccccc4)c4ccccc4)sc3c2s1
inactive: 1 nM 1.77% | 8.33 nM 1.67% | 100 nM 1.24% | 833.33 nM 1.38% | 10000 nM -1.25%

c1ccc2sc(SN3CCOCC3)nc2c1 [N-oxydiethylenebenzothiazole-2-sulfenamide]
inactive: 1 nM -2.53% | 8.33 nM -1.68% | 100 nM -1.37% | 833.33 nM 0.03% | 10000 nM -1.24%

COC(=O)C1=C(C#N)NC(C)=C(C(=O)OC(C)C)C1c1cccc([N+](=O)[O-])c1 (stereo not given) [nilvadipine]
inactive: 1 nM -1.91% | 8.33 nM -2.45% | 100 nM 0.29% | 833.33 nM 5.15% | 10000 nM 3.78%

Oc1cc2c(cc1O)C(c1ccccc1)CNCC2 (stereo not given)
inactive: 1 nM 3.06% | 8.33 nM 1.73% | 100 nM 1.53% | 833.33 nM 1.32% | 10000 nM 0.48%

CCCN[C@@H]1CCc2c(OC)cccc2[C@@H]1C
inactive: 1 nM -1.51% | 8.33 nM -1.5% | 100 nM -0.05% | 833.33 nM -0.17% | 10000 nM -3.49%

CN=c1nc(-c2ccccc2)n(-c2ccccc2)s1
inactive: 1 nM 1.73% | 8.33 nM 0.95% | 100 nM -0.38% | 833.33 nM 0.89% | 10000 nM -1.43%

CCOC(=O)c1c(CSc2ccccc2)n(C)c2cc(Br)c(O)c(CN(C)C)c12 [arbidol]
inactive: 1 nM -1.24% | 8.33 nM 3.62% | 100 nM 2.92% | 833.33 nM 4.8% | 10000 nM 3.91%

Clc1ccc(CO/N=C(\Cn2ccnc2)c2ccc(Cl)cc2Cl)c(Cl)c1 [oxiconazole]
inactive: 1 nM -0.54% | 8.33 nM 0.43% | 100 nM 1.05% | 833.33 nM 0.68% | 10000 nM -1.24%

CN(C)C(=O)c1cc2cnc(Nc3ccc(N4CCNCC4)cn3)nc2n1C1CCCC1 [ribociclib]
inactive: 1 nM -0.57% | 8.33 nM -0.13% | 100 nM -0.03% | 833.33 nM -3.73% | 10000 nM -7.22%

O=C(Nc1cc(-c2ccccc2)nn1-c1ccccc1F)c1ccc([N+](=O)[O-])cc1
inactive: 1 nM -0.89% | 8.33 nM 1.45% | 100 nM 1.23% | 833.33 nM -3.16% | 10000 nM 2.79%

Cc1c(F)cc(C(=O)NC2CC2)cc1-c1c(F)cn2c(C(C)(C)C)nnc2c1F
inactive: 1 nM -1.55% | 8.33 nM -0.6% | 100 nM -3.43% | 833.33 nM 0.89% | 10000 nM -0.19%

CCOC(=O)NNc1ccc(N(CC)CC(C)O)nn1 (stereo not given) [cadralazine]
inactive: 1 nM -0.85% | 8.33 nM -0.3% | 100 nM -1.93% | 833.33 nM -1.81% | 10000 nM 0.1%

O.O=[Si]=O.O=[Si]=O.O=[Si]=O.O=[Si]=O.[O]=[Mg].[O]=[Mg].[O]=[Mg]
inactive: 1 nM -4.07% | 8.33 nM 0.07% | 100 nM -1.66% | 833.33 nM 5.91% | 10000 nM 8.79%

O=C1CCc2ccc(OCCCCN3CCN(c4cccc(Cl)c4Cl)CC3)cc2N1 [aripiprazole]
inactive: 1 nM 5.18% | 8.33 nM -2.79% | 100 nM 1.15% | 833.33 nM -1.05% | 10000 nM -5.25%

C[C@]12C/C(=C/O)C(=O)C[C@@H]1CC[C@@H]1[C@@H]2CC[C@@]2(C)[C@H]1CC[C@]2(C)O [Oxymetholone]
inactive: 1 nM 0.88% | 8.33 nM 0.02% | 100 nM 1.73% | 833.33 nM 0.45% | 10000 nM 1.57%

Cc1cc(C)n(-c2cccc([C@H](CC(=O)O)CN3CC[C@@H](CCc4ccc5c(n4)NCCC5)C3)c2)n1 [integrin-antagonist-1]
inactive: 1 nM 6.72% | 8.33 nM 7.35% | 100 nM 0.83% | 833.33 nM 0.99% | 10000 nM -0.92%

O=C1NC(=O)C(c2cnc3ccccn23)=C1c1cn2c3c(cc(F)cc13)CN(C(=O)N1CCCCC1)CC2
inactive: 1 nM 0.79% | 8.33 nM 7.15% | 100 nM 14.4% | 10000 nM 14.8%
active: 833.33 nM 16%

CC(C)C1=C2[C@H]3CC[C@@H]4[C@@]5(C)CC[C@H](OC(=O)CC(C)(C)C(=O)O)C(C)(C)[C@@H]5CC[C@@]4(C)[C@]3(C)CC[C@@]2([C@@H](O)CN(CCN(C)C)Cc2ccc(Cl)cc2)CC1=O
inactive: 1 nM -0.51% | 8.33 nM 1.17% | 100 nM -0.05% | 833.33 nM 0.73% | 10000 nM -1.86%

Cc1cc2nc3c(=O)[nH]c(=O)nc-3n(C[C@H](O)[C@H](O)[C@H](O)CO)c2cc1C [riboflavin]
inactive: 1 nM -3.6% | 8.33 nM -1.59% | 100 nM -1.7% | 833.33 nM 0.03% | 10000 nM 0.32%

C[C@H]1C[C@@H]2[C@H]([C@@H](O)C[C@@]3(C)[C@H]2CC[C@]3(O)C(=O)CO)[C@@]2(C)C=CC(=O)C=C12 [methylprednisolone]
inactive: 1 nM 0.61% | 8.33 nM 3.49% | 100 nM -1.8% | 833.33 nM 0.94% | 10000 nM 0.36%

O=C(Oc1ccc([N+](=O)[O-])cc1)N1CCC(C(O)(c2ccc3c(c2)OCO3)c2ccc3c(c2)OCO3)CC1
inactive: 1 nM 0.7% | 8.33 nM 6.75% | 100 nM 2.26% | 833.33 nM 1.03% | 10000 nM 1.62%

COc1ccc(N(C(=O)Oc2c(C)cccc2C)c2ccnc(Nc3ccc(N4CCN(C)CC4)cc3)n2)c(OC)c1
inactive: 1 nM 0.25% | 8.33 nM 1.54% | 100 nM 0.43% | 833.33 nM 0.02% | 10000 nM -1.27%

Nc1ccn([C@@H]2CS[C@H](CO)O2)c(=O)n1 [lamivudine]
inactive: 1 nM -0.38% | 8.33 nM 0.6% | 100 nM -0.56% | 833.33 nM -0.22% | 10000 nM 4.96%

O=C(O)c1ccccc1Nc1cccc(C(F)(F)F)c1 [flufenamic-acid]
inactive: 1 nM -1.93% | 8.33 nM 0.57% | 100 nM -0.92% | 833.33 nM 0.82% | 10000 nM 0.1%

O=C(NCC(=O)N1CCCC1)Nc1ccc2cnccc2c1
inactive: 1 nM -2.26% | 8.33 nM 0.25% | 100 nM 0.13% | 833.33 nM 1% | 10000 nM -1.4%

CC#CC(=O)N1CCC[C@H]1c1nc(-c2ccc(C(=O)Nc3ccccn3)cc2)c2c(N)nccn12 [acalabrutinib]
inactive: 1 nM 2.14% | 8.33 nM -0.44% | 100 nM 0.31% | 833.33 nM -0.11% | 10000 nM -0.34%

CNC(=O)c1ccc(-c2cnc3ncc(Cc4ccc5ncccc5c4)n3n2)cc1F
inactive: 1 nM 0.17% | 8.33 nM -1.02% | 100 nM -1.1% | 833.33 nM 2.22% | 10000 nM 7.85%

Cc1ccc(Cl)c(OCC(O)CNC(C)(C)C)c1 (stereo not given) [bupranolol]
inactive: 1 nM 1.32% | 8.33 nM -0.4% | 100 nM -5.32% | 833.33 nM -1.98% | 10000 nM -0.94%

CC(C)NCC(O)COc1cccc2[nH]c3ccccc3c12 (stereo not given) [carazolol]
inactive: 1 nM 1.76% | 8.33 nM -2.21% | 100 nM -1.61% | 833.33 nM 0% | 10000 nM -4.08%

NCCCC[C@H](NC(=O)[C@@H]1CCCN1C(=O)[C@@H]1CSSC[C@H](N)C(=O)N[C@@H](Cc2ccc(O)cc2)C(=O)N[C@@H](Cc2ccccc2)C(=O)N[C@@H](CCC(N)=O)C(=O)N[C@@H](CC(N)=O)C(=O)N1)C(=O)NCC(N)=O [lypressin]
inactive: 1 nM 0.07% | 8.33 nM 1.59% | 100 nM 3.33% | 833.33 nM 1.65% | 10000 nM 0.67%

C[C@H](NCc1ccc(OCc2ccccc2F)cc1)C(N)=O [priralfinamide]
inactive: 1 nM -0.13% | 8.33 nM 7.24% | 100 nM 6.27% | 833.33 nM 0.58% | 10000 nM -1.48%
